Measurements as given in PubChem BioAssay (Tox21).
Results filed as inconclusive are left out. Where a call stands in place of a potency, no number is given. Active and inactive are the calls of the source. Calls follow the shape of the dose curve; as a rule, active = well fitted inhibition curve with a large enough effect in the repeat runs; inconclusive = weak or mixed curves, or effect the other way; inactive = no such curve, though single readings can be large or run the other way.

Target: Nuclear receptor subfamily 1 group I member 3 (Homo sapiens) (UniProt Q14994)
Assay: qHTS assay to identify small molecule antagonists of the constitutive androstane receptor (CAR) signaling pathway (AID 1224838);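 also: HepG2 cells stably expressing hCAR with CYP2B6 luciferase reporter stimulated by CITCO; nearly all actives have a fitted effect of over 40% in size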
Conditions: HepG2-CYP2B6-hCAR luciferase, CITCO-stimulated, 24 h; series mostly up to 92.4 µM
Excerpt: U.S. Tox21 Program National Center for Advancing Translational Sciences [NCATS] NIH Chemical Genomics Center [NCGC] U.S. Environmental Protection Agency [EPA] National Institutes of Environmental Health Sciences [NIEHS] National Toxicology Program [NTP] U.S. Food and Drug Administration [FDA] Tox21 Assay Overview: The constitutive androstane receptor (CAR) is a nuclear receptor which regulates multiple drug metabolizing enzymes (DMEs) and transporters. Activating CAR will generally increase the transcription and subsequent translation of CYP2B6 and CYP3A4. These two DMEs represent about 50% of the drug metabolizing potential in the body. When CAR is deactivated, the metabolizing potential in the body will decrease, subsequently increasing the toxicity in the body or lowering the therapeutic potential of a pro-drug. Recently, there have also been studies performed indicating CARs role in energy metabolism and cancer therapy. Therefore, inhibiting CARs activity could have a potential effect on diabetes and cancer. Identifying environmental toxins and compounds which modulate CAR, through the use of the Tox21 10K compound collection, will be an important step in determining the toxicity and potential therapeutic effects these factors will have on the human body.
Tox21 Assay Protocol Summary: A double-stable (hCAR and CYP2B6-2.2kb) transfected cell line, derived from human hepatoma (HepG2) cells, was utilized for the duration of the quantitative high-throughput screens. The HepG2-CYP2B6-hCAR cells suspended in DMEM culture medium supplemented with 10% FBS, 5 ug/mL blasticidin, 0.5 mg/mL geneticin, 100 U/mL penicillin and 100 ug/mL streptomycin were dispensed at 2500 cells/4 uL/well in 1536-well white solid bottom plates using a Multidrop Combi. After the assay plates were incubated at 37 C/5% CO2 for 4 hrs, 23 nL of compounds at 15 concentrations (from 5-48 columns) or positive control (from 1 to 4 columns) were transferred to the assay plates using a Pintool station. One uL of CITCO, was added using a Flying Reagent Dispenser to generate a final concentration of 50 nM CITCO inside each well. After a 24 hr incubation period at 37 C/5% CO2, four uL of ONE-Glo reagent was added into the assay plates using a Flying Reagent Dispenser. After a 30 min incubation period at room temperature, the luminescence intensity in the assay plates was measured using a ViewLux plate reader.
Potency is read from the fitted curve at half-maximal effect.

Chain of Nuclear receptor subfamily 1 group I member 3 (Homo sapiens) (Q14994 whole entry, looked up): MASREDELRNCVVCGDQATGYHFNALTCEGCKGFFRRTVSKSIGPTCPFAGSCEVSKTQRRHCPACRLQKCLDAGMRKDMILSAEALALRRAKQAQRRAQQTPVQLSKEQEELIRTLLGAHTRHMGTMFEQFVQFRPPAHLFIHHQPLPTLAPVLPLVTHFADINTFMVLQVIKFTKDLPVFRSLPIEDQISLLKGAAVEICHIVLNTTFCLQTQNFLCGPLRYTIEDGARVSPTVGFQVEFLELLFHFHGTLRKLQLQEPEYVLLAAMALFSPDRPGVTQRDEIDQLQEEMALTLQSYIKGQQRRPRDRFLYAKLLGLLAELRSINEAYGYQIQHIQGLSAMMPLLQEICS

SMILES | Potency | activity, negative = inhibition
Cc1cc(O)ccc1N | 3080 nM (active) | –
Cc1nc2ccccc2n1Cc1ccc(Cl)cc1 | inactive | –
O=S(=O)(O)c1ccc(O)c2ncccc12 | inactive | –
Cl/C(=C\n1cncn1)c1ccc(Cl)cc1Cl | inactive | –
CC(=O)c1ccc2c(c1)[C@H](NC(=O)c1ccc(F)cc1)[C@@H](O)C(C)(C)O2 | inactive | –
CC1CCc2cc(F)cc3c(=O)c(C(=O)O)cn1c23 (stereo not given) | inactive | –
C=CCCCCCC | inactive | –
Cc1cc(C)c(S(=O)(=O)O)cc1N=Nc1cc(S(=O)(=O)O)c2ccccc2c1O | inactive | –
CC(C(=O)O)c1ccc(-c2ccccc2)c(F)c1 (stereo not given) | inactive | –
N#CCCNCCC#N | inactive | –
COCCO | inactive | –
NC(N)=NN=C(/C=C/c1ccc([N+](=O)[O-])o1)/C=C/c1ccc([N+](=O)[O-])o1 | 2980 nM (active) | –
Nc1nc(N)c2nc(CNc3ccc(C(=O)N[C@@H](CCC(=O)O)C(=O)O)cc3)cnc2n1 | 40.4 nM (active) | –
CC(=O)[C@@]1(O)CC[C@H]2[C@@H]3C[C@H](C)C4=CC(=O)CC[C@]4(C)[C@H]3CC[C@@]21C | inactive | –
CN(c1nccc(=O)[nH]1)C1CCN(c2nc3ccccc3n2Cc2ccc(F)cc2)CC1 | inactive | –
Oc1ccc(C(O)CNCCCCCCNCC(O)c2ccc(O)c(O)c2)cc1O (stereo not given) | inactive | –
O=C(O)Cn1c(C(=O)Nc2nc(-c3ccccc3Cl)cs2)cc2ccccc21 | inactive | –
N#Cc1c(F)cccc1F | inactive | –
CCOc1ccc2[nH]cc(C(=O)NCc3ccccc3)c(=O)c2n1 | inactive | –
Cc1ccc(O)c([C@H](CCN(C(C)C)C(C)C)c2ccccc2)c1 | inactive | –

SMILES | Potency | activity, negative = inhibition
NC(=S)N/N=C/c1cccnc1 | inactive | –
O=C(C(=O)c1ccc(Br)cc1)c1ccc(Br)cc1 | – | 0.195% [at 19 µM] (inactive)
CCCCCCCCCCCCCCCC(=O)OC/C=C(C)/C=C/C=C(C)/C=C/C1=C(C)CCCC1(C)C | inactive | –
O=CNc1ccccc1 | inactive | –
Cc1ccccn1 | inactive | –
COc1ccc(OC)c(OC)c1 | inactive | –
CCCCCC/C=C/C=O | inactive | –
Oc1ccc2c(c1)OCO2 | inactive | –
CC1=CCC(C(C)C)C=C1 (stereo not given) | inactive | –
CC(=O)SCc1ccco1 | inactive | –
CC(C)CCCCCCOC(=O)c1ccc(C(=O)OCCCCCCC(C)C)c(C(=O)OCCCCCCC(C)C)c1 | inactive | –
CCOC(=S)SSC(=S)OCC | inactive | –
Cc1ncsc1CCO | inactive | –
O=C1c2cccc(O)c2C(=O)c2c(O)cc(CO)cc21 | inactive | –
C1=Cc2ccccc2C1 | inactive | –
COc1ccccc1OC(=O)Oc1ccccc1OC | inactive | –
CCc1nn(C2CCCCC2)c2cc(C3(C#N)CCC(C(=O)O)CC3)ccc12 (stereo not given) | inactive | –
CN1CCC(=C2c3ccccc3C=Cc3ccccc32)CC1 | inactive | –
NCCCOCCOCCOCCCN | inactive | –
CCOc1cc(OCC)c(C(=O)CCC(=O)O)cc1OCC | inactive | –
